This experiment is described as follows: basal RPMI8226 viability, no added stimulus, profiling panel, cell-based, calcein-AM fluorescence, 48 h, PK04 Diversity Set (AID 1166).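 Also: cells grown under basal conditions without added stimulus; test concentration not given here.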 Conditions: RPMI8226 myeloma viability, higher = more signal.
With `COc1ccc(C(=O)Nc2cccc(CN3C(=O)[C@]4(O[C@H](CCn5cc(CCO)nn5)[C@@H]([Si](C)(C)c5ccc(OC)cc5)[C@@H]4C)c4ccccc43)c2)cc1`, the z-score is -4.35.

Consider `COC(=O)c1c2oc(c1C(=O)OC)C(=O)N[C@@H](C(C)C)Cn1cc(nn1)C1(CCCCC1)NC(=O)N[C@H](CO)CC2`, for which the z-score is 0.823. For `O=C1NC(=O)C2C1C=CC(C(O)c1ccc(-c3ccccc3)s1)N2Nc1ccc(Cl)cc1Cl` (stereo not given), the z-score was -3.05. Then `CCOC(=O)C[C@H]1[C@H](OC(=O)c2ccc(-c3ccccc3)cc2)[C@@H](NC(=O)c2ccccc2)c2cc(OCCCO)ccc2N1C(=O)Cc1ccc(OC)cc1`, with -0.345; and `COC(=O)[C@@]1(Cc2ccc(OC)cc2)[C@H]2c3cc(C(=O)N4CCCC4)n(CCCNc4ncc(C(F)(F)F)cc4Cl)c3C[C@H]2CN1C(=O)c1ccccc1`, with -4.57; and `CC(=CC1CCCCC1)[C@@H](NC(=O)c1cccnc1)c1ccc(-c2ccccc2)cc1`, with -2.59.

Consider `C=CCC(OC(C)=O)[C@@H]1[C@@H](N(Cc2ccc(-c3cccc(C(F)(F)F)c3)o2)C(=O)Cc2ccc(OC)cc2)c2cc(OCCCO)ccc2N1C(=O)c1ccc2ccccc2c1` (stereo not given in full), for which the z-score was -0.738. In the case of `CCOC(=O)C1=CC[C@@H](c2ccccc2)N(S(=O)(=O)c2ccc(C)cc2)[C@H]1c1ccc(CC)cc1`, the z-score is 0.0825. Turning to `O=c1cccc(-c2ccccc2Cl)o1`, the z-score was 0.0055. With `CCCCC(=C=CC[C@H](O)c1cccc(OCCO)c1)C[C@H](O)c1ccccn1`, the z-score is 1.43.

For the compound `COc1ccc([Si](C)(C)[C@@H]2[C@@H](CC(=O)N3CCC[C@H]3CO)O[C@]3(C(=O)N(Cc4cccc(I)c4)c4ccccc43)[C@H]2C)cc1`, the z-score was -4.52. Regarding `COC(=O)[C@@]1(Cc2ccccc2)[C@H]2c3cc(C(=O)N4CCCC4)n(Cc4c(CO)[nH]cc(C)c4=O)c3C[C@H]2CN1C(=O)c1ccccc1`, the z-score was -2.04. Consider `CCOc1cc(C(O)C2C=CC3C(=O)N(c4ccccc4)C(=O)C3N2Nc2ccc(C(C)C)cc2)ccc1O` (stereo not given), for which the z-score was -1.16. For the compound `CN(C)CCCCCCNC(=O)[C@@H]1C[C@@H]2C(=O)N3CCC[C@H]3C(=O)N2[C@@H]1c1ccc(O)cc1`, the z-score was -0.586. As to `CCC(CC)C(O)C1C=CC2C(=O)N(c3ccccc3)C(=O)C2N1Nc1ccccc1` (stereo not given), the z-score was -0.092. For the compound `COC(=O)[C@@]1(Cc2ccc(OC)cc2)[C@H]2c3cc(C(=O)N4CCCC4)n(Cc4nc5ccccc5[nH]4)c3C[C@H]2CN1C(=O)c1ccccc1`, the z-score is -2.35. Take `O=C1O[C@@H](c2ccccc2)[C@@H](c2ccccc2)N2[C@@H](c3ccc(OCCO)cc3)[C@]3(C(=O)Nc4ccc(C#CC5=CCCCC5)cc43)[C@@H](C(=O)N3CCCCCCC3)[C@H]12`: the z-score is -1.31. On to `O=C(O)[C@@]1(CCS(=O)(=O)c2ccccc2)N=C(c2ccc(OCCCO)cc2)O[C@H]1c1ccccc1`, for which the z-score was -1.04. As for `C=CCNC(=O)[C@@H]1[C@H]2C(=O)O[C@H](c3ccccc3)[C@H](c3ccccc3)N2[C@H](c2ccc(OCCO)cc2)[C@@]12C(=O)N(C(=O)OCCOC)c1ccc(C#CCC(C(=O)OC)C(=O)OC)cc12`, the z-score was -1.34.

Consider `[N-]=[N+]=Nc1ccccc1C[C@@]1(C(=O)N2CCCCC2)N=C(c2ccc(OCCCO)cc2)O[C@@H]1c1ccccc1`, for which the z-score is -4.45. As to `CC(=O)n1cc(C(O)C2C=CC3C(=O)NC(=O)C3N2Nc2ccccn2)c2ccccc21` (stereo not given), the z-score was 0.102. Consider `O=C1OCCC=C[C@H]2OC34C=CCN(c5ccc(Cl)cc5)C(=O)[C@H]3N(CCCO)C(=O)[C@@H]4C12` (stereo not given in full), for which the z-score is -1.16. With `CC(c1ccccc1)C(O)C1C=CC2C(=O)N(c3ccccc3)C(=O)C2N1Nc1ccccc1` (stereo not given), the z-score was -0.823. Under `CCOC(=O)C[C@H]1[C@H](OC(=O)c2ccc(-c3ccccc3)cc2)[C@@H](NC(=O)c2ccccc2)c2cc(OCCCO)ccc2N1C(=O)c1ccc2ccccc2n1` stands -0.617. For the compound `CCCCN1CC=CC23O[C@@H]4C=CCOC(=O)[C@@H]4[C@H]2C(=O)N(CCCCCCO)[C@@H]3C1=O` (stereo not given in full), the z-score is 0.569.

Regarding `COc1ccc(-c2cc3c(c(Cc4ccccc4)n2)[Si](C(C)C)(C(C)C)OC3)cn1`, the z-score was -1.37.

With `COc1cc2c(cc1O)C(c1cccs1)N(Cc1ccc([N+](=O)[O-])o1)CC2` (stereo not given), the z-score is 0.174. With `[N-]=[N+]=NCc1ccccc1[C@@H]1OC(c2ccc(OCCCO)cc2)=N[C@]1(CCS(=O)(=O)c1ccccc1)C(=O)N1CCCCC1`, the z-score is -0.0169.

As for `CC(C)OC(=O)C=C1C[C@@H](c2cccc(Cl)c2)O[C@@H](c2cccc(Cl)c2)O1`, the z-score is -0.66. For the compound `Cc1ccc(S[C@]2(C(=O)NCC(C)C)CC(=O)N(Cc3cc(C(F)(F)F)cc(C(F)(F)F)c3)[C@@H]2c2ccc(CO)cc2)cc1`, the z-score is -0.744. Under `O=C(O)[C@H](Cc1ccccc1)n1cc(-c2ccccc2)nn1` stands -0.157. For `COC(=O)[C@@]1(Cc2ccc(OC)cc2)[C@H]2c3cc(C(=O)N(C)C)n(Cc4ccc(C(F)(F)F)nc4)c3C[C@H]2CN1C(=O)c1ccccc1`, the z-score is -0.782. Then `CCCCC(O)C1C=CC2C(=O)N(C)C(=O)C2N1N1CCCCC1` (stereo not given), with -0.173; and `C=CCNC(=O)[C@H]1[C@@H]2C(=O)O[C@@H](c3ccccc3)[C@@H](c3ccccc3)N2[C@@H](c2ccc(O)cc2)[C@]12C(=O)Nc1ccc(C#CCCO)cc12`, with 0.168. For `CO[C@H]1O[C@H](CO)[C@@H](OC(=O)Nc2ccccc2-c2ccccc2)[C@H](OC(=O)Nc2ccccc2-c2ccccc2)[C@@H]1OC(=O)Nc1ccccc1-c1ccccc1`, the z-score is -1.24.

The values are drawn from PubChem BioAssay.
